High-throughput results from PubChem.
The list is not random: actives were taken first. Their share in the collection is about 3.4%.
MITF TRPM1 HTS: activators of MITF-driven TRPM1 promoter reporter, primary screen, cell-based, SK-MEL-5, luciferase, single point; SK-MEL-5 TRPM1-promoter luciferase, 24 h; % of positive control, neutral wells = 0; activation, % at 12.5 µM; hit rate 0.75% among 300,000; AID 588334, 2011;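 active means mean activation of at least 80% with every replicate also reaching 80%; inconclusive means mean reaches 80% but some replicate falls short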;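 further: 0% = neutral control wells and 100% = parthenolide positive control wells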
Env fusion inh: inhibitors of HIV-1 Env-driven cell-cell fusion, primary screen, HeLa-JRFL effector, CEM21 target cells, luciferase; inhibition, % at 12.3 µM; hit rate 1.1% among 360,000;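 active means mean replicate inhibition score of at least 50 and every replicate individually at or above 50; inconclusive means only one of the two criteria met; inactive means mean below 50 and not all replicates reaching 50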;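 further: 0% = plate neutral controls and 100% = maraviroc near 300 nM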
miR122 inh: miR-122 Renilla sensor signal increase in Huh7, primary screen, miR-122 inhibitor project, cell-based, single point, plate reader. Huh7 miR-122 Renilla luciferase sensor, 48 h; neutral wells = 0, positive control = 100. hit rate 0.3% among 340,000. AID 602342, 2012. activation (reporter increase), % at 12.5 µM;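 active means mean replicate activation score at least 90 and every replicate individually at or above 90; inconclusive means only one of the two criteria met; inactive means neither criterion met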;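 further: higher luciferase means less miR-122 activity so hits act as miR-122 inhibitors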
esBAF inh: Bmi1 luciferase reporter increase in mESCs, primary screen, esBAF inhibitor project, mouse ES cells, Bmi1 luciferase knock-in, single point | 24 h; 100% = twice the neutral-well signal | reporter increase, % at 12.5 µM | hit rate 2% among 350,000 | AID 602393, 2012; in the data active means activation above about 40%; inconclusive means no clear call, values can overlap the other calls;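 further: 0% = median of the plate's neutral control wells and 100% = double that signal; a rise in the Bmi1 reporter signal indicates esBAF inhibition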
Wnt act: Wnt/beta-catenin pathway activators, primary screen, cell-based, plate reader, single point. Wnt/beta-catenin reporter cell assay, activator. activation, % at 9.35 µM. hit rate 1.2% among 300,000. AID 743398, 2014; in the data active means activation above about 30%, passing the limit was not always enough; inconclusive means no clear call, values can overlap the other calls;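 further: 0% = neutral control wells and 100% = positive control wells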
Numbers without * were called inactive; [ ] = another dose, or the depositor's remark.

What do the screens show for `COc1ccc(CNCC(O)(c2ccc(Cl)cc2)c2ccc(Cl)cc2)cc1OC`?
MITF TRPM1 HTS: 8.7; Env fusion inh: 63.0*; miR122 inh: -7.3; esBAF inh: 0.6

Results for CCN(CCCNC(=O)CC(C(=O)N1CCc2ccccc21)n1ccnc1)c1cccc(C)c1 (configuration not stated) ?
MITF TRPM1 HTS: -10.2; Env fusion inh: 57.1*; miR122 inh: 3.2; esBAF inh: -4.0

Results for C[C@@H]1CCCCO[C@H](CN(C)C(=O)NC2CCCCC2)[C@H](C)CN([C@@H](C)CO)C(=O)c2cc(NS(=O)(=O)c3ccccc3)ccc2O1 ?
Env fusion inh: 4.5[16.7 µM]; miR122 inh: -6.1[16.7 µM]; esBAF inh: 4.4

Results for Cc1csc(NC(=O)c2ccc(COc3ccccc3)o2)n1 ?
MITF TRPM1 HTS: 48.1; Env fusion inh: -14.8; miR122 inh: -3.9; esBAF inh: 63.2*; Wnt act: 27.5

How did CS(=O)(=O)N1CCc2cc(-c3csc(NC(=O)Cc4cccs4)n3)ccc21 do in these assays?
MITF TRPM1 HTS: -45.8; Env fusion inh: 76.1*; miR122 inh: -1.8; esBAF inh: 25.6

What do the screens show for `Cn1cccc1C(=O)OCC(=O)Nc1ccc2c(c1)OCO2`?
MITF TRPM1 HTS: 1.5; Env fusion inh: -7.4; Wnt act: 6.6

What do the screens show for `C[C@@H]1CCCCO[C@H](CN(C)C(=O)CCCN(C)C)[C@H](C)CN([C@@H](C)CO)C(=O)c2cc(NS(=O)(=O)c3cccs3)ccc2O1`?
Env fusion inh: 24.0[16.7 µM]; miR122 inh: 6.8[16.7 µM]; esBAF inh: -1.6

How did CCOc1ccc(Nc2cc(C)c3ccccc3n2)cc1 do in these assays?
MITF TRPM1 HTS: inconclusive; Env fusion inh: -66.8; miR122 inh: 3.7; esBAF inh: 46.4*; Wnt act: 12.5

Results for O=C(COc1ccc(Cl)cc1Cl)Nc1ccc(Cl)cn1 ?
MITF TRPM1 HTS: 95.7*; miR122 inh: -1.5; esBAF inh: -6.8; Wnt act: 12.5

What do the screens show for `COc1cccc(C(=O)Cn2c(Br)nc3c2c(=O)n(C)c(=O)n3C)c1`?
MITF TRPM1 HTS: -21.7; Env fusion inh: 2.9; miR122 inh: -2.9; esBAF inh: 9.4; Wnt act: 48.9*

Results for CCCCOC(=O)N/N=C/C=C/c1ccccc1 ?
MITF TRPM1 HTS: 32.6; miR122 inh: 0.3; esBAF inh: 51.4*; Wnt act: -1.2

What do the screens show for `CCOC(=O)[C@H]1[C@H]2COc3ccc(Br)cc3[C@@H]2N2C(=O)N(c3ccccc3)C(=O)[C@@]12C`?
MITF TRPM1 HTS: -2.9; Env fusion inh: -31.0; miR122 inh: 0.1; esBAF inh: 5.6; Wnt act: -3.7

Results for COC(=O)c1c(-c2ccc(Br)cc2)noc1N ?
Env fusion inh: -51.1; miR122 inh: -2.7; esBAF inh: 56.1*; Wnt act: 4.3

Results for COc1cccc2sc(N(C)c3ccccc3)nc12 ?
MITF TRPM1 HTS: 56.9; Env fusion inh: -250.2; miR122 inh: 3.8; esBAF inh: 14.1; Wnt act: 65.3*

Results for CCCN(C[C@@H]1N[C@@H](CO)[C@H]1c1ccc(-c2cccnc2)cc1)C(C)=O ?
miR122 inh: 33.3[16.7 µM]; esBAF inh: 4.9

What do the screens show for `COc1ccc(C)c2sc(N(CCCN(C)C)C(=O)c3ccc(S(=O)(=O)N4CCc5ccccc5C4)cc3)nc12`?
MITF TRPM1 HTS: -95.9; Env fusion inh: 91.9*; miR122 inh: -20.5; esBAF inh: -70.3; Wnt act: 0.0

Results for C[C@@H]1CN([C@@H](C)CO)C(=O)c2cccc(NS(=O)(=O)c3cn(C)cn3)c2O[C@H]1CN(C)Cc1ccccc1 ?
Env fusion inh: 14.4[16.7 µM]; miR122 inh: -2.4[16.7 µM]; esBAF inh: 2.1

How did Cc1ccc(OCCCn2c(=O)sc3ccccc32)cc1 do in these assays?
MITF TRPM1 HTS: 31.0; miR122 inh: -5.9; esBAF inh: 14.7

Results for O=C(CSCc1nc2ccccc2[nH]1)Nc1ccc(Oc2ccccc2)cc1 ?
MITF TRPM1 HTS: -1.6; Env fusion inh: 18.4; Wnt act: -1.9

How did O=Nc1c2cc3ccccc3[nH]c-2c2ccccc12 do in these assays?
MITF TRPM1 HTS: 18.3; Env fusion inh: -386.9; miR122 inh: 0.1; esBAF inh: -0.6; Wnt act: 74.0*

Results for C#CCn1c(=NC(=O)c2ccc(Cl)s2)sc2cccc(OC)c21 ?
MITF TRPM1 HTS: 65.1; Env fusion inh: 1.8; miR122 inh: -0.9; esBAF inh: 49.8*; Wnt act: -6.2

What do the screens show for `CCOc1ccc(-c2cnc3cccnn23)cc1`?
Env fusion inh: -4.9; miR122 inh: 16.4; esBAF inh: 38.4; Wnt act: 25.5

How did COCC(=O)N(C)C[C@H]1Oc2cc(C#CCN(C)C)ccc2S(=O)(=O)N([C@@H](C)CO)C[C@@H]1C do in these assays?
Env fusion inh: -15.9[16.7 µM]; miR122 inh: -2.3[16.7 µM]; esBAF inh: 5.9

What do the screens show for `Cc1ccc(-c2nc3cc(Cl)ccc3o2)cc1`?
MITF TRPM1 HTS: -1.4; miR122 inh: 3.0; esBAF inh: 3.8

Results for O=C(c1ccccc1)N(CCCn1ccnc1)C(c1ccccc1)c1nc2ccccc2[nH]1 (configuration not stated) ?
Env fusion inh: -33.5; miR122 inh: 4.6; esBAF inh: 15.6; Wnt act: 11.2

Results for O=C(C[C@@H]1C[C@H]2c3cc(NC(=O)Nc4ccc(F)cc4)ccc3O[C@H]2[C@@H](CO)O1)NCC1CC1 ?
miR122 inh: 2.8[16.7 µM]; esBAF inh: 4.3

How did CC(C)(C)C(=O)NC(=S)NCCc1ccccc1 do in these assays?
MITF TRPM1 HTS: 60.8; Env fusion inh: -93.8; miR122 inh: -4.1; esBAF inh: 43.5*; Wnt act: -0.4

What do the screens show for `Cc1ccc(C(=O)NCCCc2ccccc2)c(Cl)c1`?
MITF TRPM1 HTS: 100.6*; Env fusion inh: -32.7; miR122 inh: 0.9; esBAF inh: 42.4*; Wnt act: 17.7

How did O=C(NCC1CCOCC1)c1ccc2nc(Cc3cccc(Cl)c3)oc2c1 do in these assays?
MITF TRPM1 HTS: 35.9; Env fusion inh: 8.1; miR122 inh: 1.7; esBAF inh: 45.9*; Wnt act: 0.0

What do the screens show for `CC=Cc1ccc2n(c1=O)C[C@@H]1[C@@H](CO)[C@H](C(=O)NCc3cc(F)cc(F)c3)[C@H]2N1S(C)(=O)=O` (mixture of isomers)?
Env fusion inh: 8.3[16.7 µM]; esBAF inh: -4.6

What do the screens show for `CCCN(CCC)c1nc2ccccc2nc1C(C#N)C(=O)OCCOC` (configuration not stated)?
MITF TRPM1 HTS: 90.9*; miR122 inh: -1.9; esBAF inh: -6.6
